The first assay deals with SLC26A5. The assay is described as follows: pooled miR-30 sensor sort-seq; sequence = guide strand. The settings on record: shRNA.
The sequence TAACATTCTGCAACACAGCAAC registered a sensor-assay potency score (higher = more potent) of -0.753.

Consider TTAATGAGGCCAAACAACCTGC, for which the sensor-assay potency score (higher = more potent) was -0.462.

Sequence TTGCATAGTAAATTGGTGCATT came in with a sensor-assay potency score (higher = more potent) of -0.361.

Sequence TTGTCCTTTGTGTGTAGTCTTT displayed a sensor-assay potency score (higher = more potent) of -0.811.

In turn, TATACAAGTCGCTATTTGCATA returned a sensor-assay potency score (higher = more potent) of -1.73.

In the case of TTTCCAAGGACTTTGTAGCTTG, the sensor-assay potency score (higher = more potent) was -0.312.

TTCTGCAACACAGCAACTGTAC registered a sensor-assay potency score (higher = more potent) of -0.438.

TTGTGTGTAGTCTTTCCTGGAG registered a sensor-assay potency score (higher = more potent) of -0.0771.

TAGTCTTTCCTGGAGGACCGGA yielded a sensor-assay potency score (higher = more potent) of -0.913.

As to TATCATCTGGTACTAATCGAAC, the sensor-assay potency score (higher = more potent) was -1.32.

In turn, TAAATCTTTGCATTTCCTCAGG gave a sensor-assay potency score (higher = more potent) of -0.693.

For the sequence TTTCGTTTTAATGCATTGCTAT, the sensor-assay potency score (higher = more potent) was -0.563.

In the next assay the target is SLC26A8. Described as above. The settings on record: shRNA.
Turning to TTTACAAATGTAATTGAGCTGC, the sensor-assay potency score (higher = more potent) was -0.345.

The sequence TGAATTGTCATTCTTGTCTGTT came in with a sensor-assay potency score (higher = more potent) of -0.0701.

In the case of TTGAATTGTCATTCTTGTCTGT, the sensor-assay potency score (higher = more potent) came to 0.809.

On to TTGAGCTTCATCTCTTTGGAGA, for which the sensor-assay potency score (higher = more potent) is -0.991.

On to TAGTCCTAGCAATAGCACCAGT, for which the sensor-assay potency score (higher = more potent) was -1.08.

For TTGATTTTTCTGAGACACGGAC, the sensor-assay potency score (higher = more potent) was -0.723.

As to TAATCGATACATACACATCCAT, the sensor-assay potency score (higher = more potent) was -0.25.

In the case of TTTTATATCTTGAATTGTCATT, the sensor-assay potency score (higher = more potent) is -1.25.

On to TTTATTTTCAAATCGCTCTGTG, for which the sensor-assay potency score (higher = more potent) came out at 0.487.

TTAGGTAGTAAACATTTACAAA: the sensor-assay potency score (higher = more potent) was -1.21.

TTATCCTGGATAATAGTCCTAG gave a sensor-assay potency score (higher = more potent) of -0.541.

AATCGATACATACACATCCATT had a sensor-assay potency score (higher = more potent) of -1.59.

These data come from the OligoGym collection.
Note: reference of the scale not given here.
